# HT1080-NT tox: kills 2HG-producing HT-1080-NT fibrosarcoma cells; Potency, µM (highest dose often 46.1 µM), without a hit: at the top dose activity, negative = less viability, hits mostly cytotoxic; 360,000 tested, 1.6% active; HT-1080-NT fibrosarcoma viability, CellTiter-Glo ATP luminescence, 48 h;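 note: NT is the 2HG producing partner of a matched IDH1 knockdown line; potency is the fitted concentration of half-maximal effect; 0% = DMSO-treated cells and -100% = media-only wells without cells; nearly all actives have a fitted effect of over 55% in size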
#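 Read-out is CellTiter-Glo luminescence after 10 minutes at room temperature, following 48 hours' compound treatment of HT-1080-NT cells (750 cells/well, RPMI, 5% FBS, 37 degrees C).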
# DT40 TDP1 no CPT: qHTS for Inhibitors of human tyrosyl-DNA phosphodiesterase 1 (TDP1): qHTS in cells in absence of CPT; Potency, µM (highest dose often 46.2 µM), for inactives: at the highest dose activity change, negative = growth inhibition, hits mostly inhibitors; 420,000 tested, 15% active; DT40 Tdp1-/- hTDP1 cells, no CPT, ATP luminescence, 48 h; note: potency is the fitted concentration of half-maximal effect; nearly all actives have a fitted effect of over 55% in size
#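 Chicken DT40 Tdp1-/- cells stably complemented with human TDP1 were seeded at 400 cells/well with DMSO in place of 20 nM camptothecin. After compound pinning, cells grew at least 48 hr at 37 °C; viability read by CellTiter-Glo luminescence.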
# DT40 TDP1 CPT: DT40-hTDP1 cell growth loss with CPT | chicken DT40 Tdp1-/-;hTDP1 cells + 20 nM CPT, ATP luminescence, 48 h | Potency, µM (titrated, usually from 46.2 µM), without a hit: at the top dose activity change, negative = growth inhibition, most hits filed as inhibitors | 420,000 tested, 12% active; note: potency is the fitted concentration of half-maximal effect; nearly all actives have a fitted effect of over 55% in size
#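 Cell growth measured by CellTiter-Glo luminescence after a minimum 48 h, 37 C compound exposure with 20 nM CPT in Tdp1-knockout DT40 cells stably expressing hTDP1, seeded 400/well; qHTS titration format.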
# HT1080 IDH1KD tx: HT-1080 IDH1 knockdown cell toxicity (counter line). 360,000 tested, 2% active. Potency, µM (top dose mostly 46.1 µM), inactives show at the highest dose activity, negative = toxicity, actives largely listed as cytotoxic. HT-1080 IDH1 knockdown viability, ATP luminescence, 48 h;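 note: potency is the fitted concentration of half-maximal effect; 0% = DMSO wells and -100% = cell-free medium wells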
#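 After a 2 h attachment period, IDH1KD HT-1080 cells took pin-transferred compound for 48 h at 37 °C; ATP-based luminescence after 10 min room-temperature reagent incubation reported viability.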
# IL1B secr inh: blocks inflammasome-driven IL-1 beta release; THP-1 LPS/ATP IL-1B secretion, AlphaLISA, 16 h; active compounds read low; activity change, % at 57.5 µM; 360,000 tested, 4.7% active; in the data active = activity change below about -50%; inconclusive = mostly about -30% to -49%
#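 THP-1 cells pretreated 1 hr with compounds (up to 57.5 uM final), then stimulated with LPS (250 ng/mL final) plus ATP (1.25 mM final); secreted IL-1B measured by AlphaLISA after 16 hr, decreased signal indicating inhibition.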
# * hit, by the source's call; i = inactive; ? = inconclusive; / = not tested or not shown; [ ] = remark or other dose. Hits are enriched below; roughly 19% of the tested compounds scored in any of these assays. Unless noted, calls come from the whole dose curve; as a rule, active = well fitted curve in the direction sought with a large enough effect; inconclusive = small, poorly fitted or top-dose-only effect, or another doubt; inactive = no such curve, though single readings can be large; an effect the other way counts as inactive or inconclusive. Unless noted, % is set by controls: 0 for no effect and ±100 for the full control effect.
SMILES,HT1080-NT tox,DT40 TDP1 no CPT,DT40 TDP1 CPT,HT1080 IDH1KD tx,IL1B secr inh
Cc1csc(NC(=O)c2cc[n+]([O-])cc2)n1,0.4%,2.8%,-3.6%,-15.5%,-3.9
COc1ccc(SCC(O)Cn2c3ccccc3c3ccccc32)c(OC)c1 (centres undefined),?,?,?,?,-11.9
CCOCCC(=O)Nc1ncc(S(=O)(=O)c2ccc([N+](=O)[O-])cc2)s1,-5.8%,-14.3%,0.4%,-4.1%,0.0
O=C(NCc1ccccn1)C1CCN(C(=O)c2cc3sccc3n2Cc2ccc(F)cc2)CC1,0.8%,23.1µM*,?,-19.7%,24.0
COc1ccc(NC(=O)N2CC3(CCNCC3)C2)cc1,/,-23.0%,0.1%,/,/
O=C(Nc1ccccc1N1CCOCC1)c1ccc([N+](=O)[O-])s1,?,16.4µM*,16.4µM*,?,31.4
CCn1nc(C)cc1C(=O)Sc1cccc(Br)c1,13µM*,4.61µM*,3.66µM*,20.6µM*,-101.8*
COCCN(CCOC)S(=O)(=O)c1ccc(C(=O)Nc2sc3c(c2C(N)=O)CCCCC3)cc1,-1.4%,?,-28.4%,-1.9%,-5.4
Cc1cc(N2CCN(C(=O)c3ccoc3)CC2)n2nc(-c3ccccc3)cc2n1,-4.9%,18.4µM*,?,-1.9%,-9.9
N#Cc1ccccc1S(=O)(=O)N1CCN(c2cnccn2)CC1,19.9%,-14.7%,-25.5%,14.2%,-18.7
CCc1nc2c(OCc3ccc(OC)cc3)cccn2c1N(C)C(=O)c1ccco1,6.4%,?,-23.7%,-0.3%,-8.0
Cc1ccc(NC=C(S(=O)(=O)c2ccccc2)S(=O)(=O)c2ccccc2)cc1,8.7%,?,-16.6%,9.0%,-1.8
CCc1ccc(OC)c(S(=O)(=O)NCc2cccs2)c1,-0.6%,-0.2%,22.2%,-6.4%,-26.7
COc1ccc(Cn2c(=O)[nH]c3cc(C(=O)N4CCN(c5ccc(OC)cc5)CC4)ccc3c2=O)cc1,12.4%,?,-3.0%,4.1%,11.1
COc1ccc(NC(=O)N(C)C[C@@H]2OCc3cn(nn3)CCCC(=O)N([C@@H](C)CO)C[C@H]2C)cc1,2.9%,-5.7%,1.5%,3.9%,16.5
CCN1C(=O)c2cccc3c(S(=O)(=O)NCc4ccccc4)ccc1c23,-5.7%[9.24 µM],?,?,-3.7%,-26.2
CCc1cccc2c(C(=S)N3CCCC3)c[nH]c12,1.2%,-9.5%,-23.2%,-1.8%,-6.4
CCN(C(=O)CSc1nc(-c2ccc(C(C)C)cc2)no1)c1ccccc1,/,?,14.6µM*,/,/
CCSc1nc(-c2ccc(OC)cc2)cc(-c2ccccc2)c1C#N,0.1%,23.1µM*,?,8.4%,-0.1
CC(C)CC(N)c1csc(Nc2ncccn2)n1 (centres undefined),?,6.51µM*,9.2µM*,?,-15.1
O=C(Nc1ccc(Cl)cc1Cl)[C@@H]1CC=C[C@@H]2CCN(C3CCCCC3)C(=O)[C@@H]21,/,17.8µM*,15.8µM*,/,/
Cn1c(=O)c2sccc2n2c(CCCC(=O)NCc3ccc4c(c3)OCO4)nnc12,8.5%,1.8%,-5.8%,12.8%,-1.0
Cc1c(C(=O)N2CCc3ccccc3C2)sc2nc(-c3ccccc3)cn12,-5.1%,20.6µM*,?,?,-11.3
Cc1nn(CCCC(=O)N2CCN(c3ccc(F)cc3)CC2)c(C)c1[N+](=O)[O-],-2.7%,20.6µM*,16.4µM*,-2.2%,-23.5
O=C(NCc1ccco1)c1cc(-c2ccc3c(c2)OCO3)on1,2.24µM*,-20.3%,-6.5%,?,0.0
SMILES,HT1080-NT tox,DT40 TDP1 no CPT,DT40 TDP1 CPT,HT1080 IDH1KD tx,IL1B secr inh
CC1CCCCN1C(=O)Cn1ncc2c3ccccc3n(Cc3ccccc3F)c2c1=O (centres undefined),/,9.2µM*,9.2µM*,/,/
COc1ccc(S(=O)(=O)N2CCN(C(=O)c3cccs3)CC2)cc1,2.7%,-16.8%,-12.7%,8.1%,-12.4
CS(=O)(=O)N(CC(=O)N1CCN(c2ccccc2F)CC1)c1cc(C(F)(F)F)ccc1Cl,8.5%,16.4µM*,?,0.4%,0.0
CNC(=O)CC(C(=O)O)c1ccc(OCC(C)C)cc1 (centres undefined),29.7%,1.1%,21.7%,23.3%,2.3
O=C(CN1C(=O)C2(SCC(=O)N2c2ccc(Cl)cc2)c2ccccc21)NCCc1ccccc1 (centres undefined),/,18.4µM*,?,/,/
Cc1cc(-c2ccccc2)nc(-c2ccccc2)c1C,1.8%,-7.2%,1.1%,1.7%,0.0
CC1CCCN(c2ccc(/C=C(\C#N)c3nn(-c4ccccc4)c(N)c3C#N)cc2[N+](=O)[O-])C1 (centres undefined),-1.7%,20.6µM*,?,-5.8%,?
Cc1cc(C)cc(N2C(=O)CCSC23C(=O)N(Cc2ccccc2)c2ccccc23)c1 (centres undefined),/,5.8µM*,5.8µM*,/,/
COc1ccccc1N1CCN(CC(=O)Nc2ccccc2C(=O)NC(C)c2ccccc2)CC1 (centres undefined),14.4%,18.4µM*,14.6µM*,-2.4%,-10.1
CCOC(=O)C1(CCOc2ccccc2)CCN(CC2CC2)CC1,-1.9%,-10.2%,8.1%,0.1%,-5.3
CCOc1ccccc1Nc1cc(C)nc2nc(C)nn12,7.1%,2.4%,9.4%,0.5%,5.5
O=C(CSc1nc(-c2cccs2)cc(C(F)(F)F)n1)Nc1ccccc1Cl,/,18.4µM*,?,/,/
CSCC(=O)N1CCc2ccc(NC(=O)c3ccccc3Cl)cc2C1,-23.6%,?,?,-25.8%,0.1
Cc1c(Cl)cccc1NC(=O)CN1CCN(CCO)CC1,10.1%,3.1%,-6.4%,5.8%,-4.6
CCOC(=O)/C(=C\c1ccccc1)C(=O)CCN1CCOCC1,5.6%,1.46µM*,1.64µM*,7.1%,-1.0
Cn1c(-c2ccc(C#N)cc2)c(C#Cc2ccccc2)c2ccccc21,-0.9%,-27.7%,10.0%,-3.6%,5.0
CCN(CC)S(=O)(=O)c1ccc(NC2CCN(Cc3ccccc3)CC2)nc1,-2.4%,?,?,-1.9%,-6.0
CCn1c2ccccc2c2cc(CNCc3ccc(OC)cc3OC)ccc21,-16.0%,10.3µM*,?,?,-88.3*
Cc1cc(C(=O)N/N=C/c2ccc3c(c2)OCO3)c(C)o1,-24.9%,?,-9.6%,?,-1.5
C=CCOC(=O)C(C#N)c1nc2ccccc2nc1N1CCCC1 (centres undefined),1.0%,-18.7%,-6.2%,0.5%,-9.6
COC(=O)[C@@H]1C[C@H](NC(=O)c2ccccn2)CN1Cc1cccc2ccccc12,/,-21.7%,6.8%[9.04 µM],/,/
